Records with an inconclusive call do not appear. Active and inactive are the calls of the source. Unless noted, the call rests on the fitted dose curve.
Experiments:
[1] = qHTS for Inhibitors of the Functional Ribonucleoprotein Complex (vRNP) of Lassa (LASV) Arenavirus: LASV Primary Screen - GLuc reporter signal (AID 1347082; calls by dose curve; tested in HEK293 reporter line; further: nearly all actives have a fitted effect of over 60% in size; further: potency means the concentration at half of the fitted maximal effect; on activity change, negative = inhibition: on the % scale 0 is the no-effect control and ±100 the full control effect)
[2] = qHTS for Inhibitors of the Functional Ribonucleoprotein Complex (vRNP) of Lymphocytic Choriomeningitis Arenaviruses (LCMV): Viability assay - alamar blue signal for LCMV Primary Screen (AID 1347085; calls by dose curve; tested in HEK293 reporter line; further: on the % scale 0 is the no-effect control and ±100 the full control effect; nearly all actives have a fitted effect of over 80% in size)
[3] = biological target: Nucleoprotein (Lymphocytic choriomeningitis virus (strain Armstrong)) (UniProt P09992); test: qHTS for Inhibitors of the Functional Ribonucleoprotein Complex (vRNP) of Lymphocytic Choriomeningitis Arenaviruses (LCMV): LCMV Primary Screen - GLuc reporter signal (AID 1347086); further: nearly all actives have a fitted effect of over 70% in size; further: potency means the concentration at half of the fitted maximal effect; on activity change, negative = inhibition: on the % scale 0 is the no-effect control and ±100 the full control effect
Chain of Nucleoprotein (Lymphocytic choriomeningitis virus (strain Armstrong)) (P09992 whole entry, looked up): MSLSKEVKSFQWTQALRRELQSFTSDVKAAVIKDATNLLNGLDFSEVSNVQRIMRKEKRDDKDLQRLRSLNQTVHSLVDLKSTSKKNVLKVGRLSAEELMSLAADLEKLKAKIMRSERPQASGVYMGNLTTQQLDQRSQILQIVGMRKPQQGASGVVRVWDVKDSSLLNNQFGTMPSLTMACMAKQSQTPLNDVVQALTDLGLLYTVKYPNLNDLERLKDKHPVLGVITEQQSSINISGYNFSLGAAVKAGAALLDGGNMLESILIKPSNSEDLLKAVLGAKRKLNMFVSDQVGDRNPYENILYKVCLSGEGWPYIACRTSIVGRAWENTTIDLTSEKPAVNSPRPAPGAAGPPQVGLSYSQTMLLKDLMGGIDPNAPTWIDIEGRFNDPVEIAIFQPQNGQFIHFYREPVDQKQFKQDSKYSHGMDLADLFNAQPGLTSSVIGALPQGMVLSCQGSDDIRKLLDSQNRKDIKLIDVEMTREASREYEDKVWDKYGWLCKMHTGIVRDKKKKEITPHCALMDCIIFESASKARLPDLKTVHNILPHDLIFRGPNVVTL

[4] = Cytotoxicity counterscreen for inhibitors of SARS-CoV-2 cell entry (AID 1645845); further: nearly all actives have a fitted effect of over 50% in size
Method in brief: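 After a 15 min room-temperature ATPLite 1step step, luminescence reflected ATP remaining in HEK293-ACE2 cells exposed to compound for 1 h plus 48 h at 37 C, with percent activity set by cell and no-cell controls.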

[5] = Primary qHTS to identify inhibitors of SARS-CoV-2 cell entry (AID 1645846); details: activity change, negative = inhibition: at 57.1 µM (top of the series) unless noted; further: nearly all actives have a fitted effect of over 45% in size
Method in brief: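 Using luciferase-reporting pseudoviruses carrying Wuhan-Hu-1 spike, the screen tracks entry into stably ACE2-expressing cells over 48 hr. Activity is expressed relative to spike particles versus particles lacking any fusion protein.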

[6] = Confirmatory qHTS for activators (rescue) of SARS-CoV-2 Cytopathic Effect (CPE) (AID 1508606); further: 0% is about no effect; nearly all actives have a fitted effect of over 70% in size
[7] = biological target: Alpha-galactosidase (Coffea arabica) (UniProt Q42656); test: Counterscreen for Glucocerebrosidase Inhibitors: qHTS Assay for Coffee Bean alpha-Galactosidase at pH 4.5 (AID 957; active means well fitted curve in the direction sought with a large enough effect; an effect the other way counts as inactive or inconclusive;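 further: plate controls were enzyme alone for no effect and no enzyme for full effect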)
Chain of Alpha-galactosidase (Coffea arabica) (Q42656 whole entry, looked up): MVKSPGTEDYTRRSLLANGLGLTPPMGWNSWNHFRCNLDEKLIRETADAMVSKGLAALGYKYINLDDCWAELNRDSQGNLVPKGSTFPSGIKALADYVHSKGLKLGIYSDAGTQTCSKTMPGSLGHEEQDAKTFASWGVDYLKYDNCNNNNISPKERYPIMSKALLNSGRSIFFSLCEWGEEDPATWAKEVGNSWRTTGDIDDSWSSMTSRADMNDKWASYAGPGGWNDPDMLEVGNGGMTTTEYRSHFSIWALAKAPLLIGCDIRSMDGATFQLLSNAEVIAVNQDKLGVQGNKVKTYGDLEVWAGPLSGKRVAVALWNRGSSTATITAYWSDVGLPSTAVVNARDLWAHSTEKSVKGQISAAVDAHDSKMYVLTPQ
Method in brief: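 Enzyme is added first (2 nM final), then compounds titrated from 0.7 nM to 77 uM, then 80 uM 4-methylumbelliferyl alpha-D-galactopyranoside; after 20 min at room temperature a pH 10 NaOH/glycine stop precedes fluorescence reading at 365/440 nm.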

[8] = biological target: Alpha-galactosidase (Coffea arabica) (UniProt Q42656); test: Counterscreen for Glucocerebrosidase Inhibitors: qHTS Assay for Coffee Bean alpha-Galactosidase at pH 5.9 (AID 998; active means well fitted curve in the direction sought with a large enough effect; an effect the other way counts as inactive or inconclusive;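 further: plate controls were uninhibited enzyme for no effect and no-enzyme basal signal for full effect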)
Method in brief: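 In 50 mM citric acid pH 5.9 with 0.005% Tween-20, coffee bean enzyme hydrolyses 80 uM 4-MU alpha-D-galactopyranoside over 20 min at RT. Activity is normalized to controls; AC50 comes from Hill-modelled concentration-response data.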

[9] = Inducers of the Endoplasmic Reticulum Stress Response (ERSR) in human glioma: Validation (AID 504836; active means well fitted curve in the direction sought with a large enough effect; an effect the other way counts as inactive or inconclusive; further: 0% is about no effect)
Method in brief: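 Stably transfected U87-MG human glioma cells carrying a GRP78-based luminescent sensor were seeded at 1000 cells/well, pin-dosed with compounds and incubated 16 h. Luciferase reagent was then added, and end-point luminescence was read after 10 min at room temperature.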

[10] = biological target: Bile acid receptor (Homo sapiens) (UniProt Q96RI1); test: qHTS assay for small molecule agonists of farnesoid X receptor signaling (AID 588527); details: HEK293T FXR-UAS-bla, beta-lactamase ratio, 16 h; activation: stronger effect = higher value;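 further: 0% = vehicle basal and 100% = reference agonist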
Chain of Bile acid receptor (Homo sapiens) (Q96RI1 whole entry, looked up): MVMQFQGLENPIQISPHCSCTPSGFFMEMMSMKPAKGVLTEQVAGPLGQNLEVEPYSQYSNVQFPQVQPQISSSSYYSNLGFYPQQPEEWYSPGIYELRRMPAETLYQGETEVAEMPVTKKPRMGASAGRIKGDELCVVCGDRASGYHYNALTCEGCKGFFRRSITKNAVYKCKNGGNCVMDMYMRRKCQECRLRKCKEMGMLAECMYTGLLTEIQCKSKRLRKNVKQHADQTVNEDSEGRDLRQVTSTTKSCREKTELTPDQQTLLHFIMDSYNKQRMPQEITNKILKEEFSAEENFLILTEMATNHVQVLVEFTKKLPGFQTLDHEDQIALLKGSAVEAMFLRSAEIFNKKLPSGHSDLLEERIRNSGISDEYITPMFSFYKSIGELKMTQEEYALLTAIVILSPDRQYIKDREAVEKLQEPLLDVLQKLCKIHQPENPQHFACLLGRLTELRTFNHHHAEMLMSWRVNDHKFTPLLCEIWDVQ
Method in brief: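 Quantitative HTS used FXR-UAS-bla HEK293T cells with 16 h compound incubation at 37 C. EC50 values came from concentration-response curves normalized to chenodeoxycholic acid.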

[11] = biological target: Peroxisome proliferator-activated receptor delta (Homo sapiens) (UniProt Q03181); test: qHTS assay for small molecule agonists of peroxisome proliferator-activated receptor delta signaling (AID 588534);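 further: 0% = DMSO basal wells and 100% = positive control agonist at 10 µM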
Chain of Peroxisome proliferator-activated receptor delta (Homo sapiens) (Q03181 whole entry, looked up): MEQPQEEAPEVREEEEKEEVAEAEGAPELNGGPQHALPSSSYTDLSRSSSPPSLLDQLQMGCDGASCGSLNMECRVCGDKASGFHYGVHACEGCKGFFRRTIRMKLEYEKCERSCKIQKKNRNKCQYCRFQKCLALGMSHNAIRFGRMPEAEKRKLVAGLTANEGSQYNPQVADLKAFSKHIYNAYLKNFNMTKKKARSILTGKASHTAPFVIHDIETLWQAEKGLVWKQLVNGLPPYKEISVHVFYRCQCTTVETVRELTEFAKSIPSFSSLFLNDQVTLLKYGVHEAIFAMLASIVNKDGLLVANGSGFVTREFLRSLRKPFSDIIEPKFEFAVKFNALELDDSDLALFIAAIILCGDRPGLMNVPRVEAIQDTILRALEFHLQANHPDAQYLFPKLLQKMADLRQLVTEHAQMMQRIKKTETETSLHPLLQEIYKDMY
Method in brief: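 Agonist-mode qHTS; reporter cells, 5 hrs 37 C pre-incubation; compound titration, 18 hrs 37 C; CCF4 dye, 2 hrs RT; fluorescence read. EC50/efficacy via Hill fit.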

Nc1ncnc2c1nc(Cl)n2[C@@H]1O[C@H](CO)[C@@H](O)[C@@H]1O
inactive: Potency [1] | Potency [2] | Potency [3]

C[C@H](NC(=O)C(C#N)=Cc1cccc(Br)n1)c1ccccc1
inactive: Potency [1] | Potency [2] | Potency [3]

Cn1c(=O)c(Oc2ccc(F)cc2F)cc2cnc(NC3CCOCC3)nc21
inactive: Potency [1] | Potency [2] | Potency [3] | Potency [4] | Potency [5]

CN(Cc1nc2c(N)nc(N)nc2[nH]c1=O)c1ccc(C(=O)NC(CCC(=O)O)C(=O)O)cc1 (stereo unspecified)
inactive: Potency [1] | Potency [2] | Potency [3]

Cn1cc(-c2ccncc2)c(-c2ccc(OCc3ccc4ccccc4n3)cc2)n1
inactive: Potency [2] | Potency [6]
active: Potency [1] 21.7 µM | Potency [3] 21.7 µM

C=C1C[C@H](OC(=O)C(C)(O)CCl)C2C(=C)C(=O)O[C@@H]2C2C1C[C@H](O)[C@]2(O)CCl (stereo partly specified)
inactive: Potency [1] | Potency [2] | Potency [3]

COc1cc(O)c2c(=O)c(-c3ccc(O[C@@H]4O[C@H](CO)[C@@H](O)[C@H](O)[C@H]4O)cc3)coc2c1
inactive: Potency [1] | Potency [2] | Potency [3]

Nc1ncn([C@@H]2O[C@H](CO)[C@@H](O)[C@@H]2O)c(=O)n1
inactive: Potency [1] | Potency [2] | Potency [3]

CCn1c(C(=O)N(C2CC2)C2CC2)cc2c3c(ncn3C)c(Nc3cc(C)n(C)n3)nc21
-14.3%: activity change, negative = inhibition [5]
inactive: Potency [1] | Potency [2] | Potency [3] | Potency [4]

O=C1NCc2c1c1c3ccccc3[nH]c1c1[nH]c3ccccc3c21
inactive: Potency [1] | Potency [3]

O=C(/C=C/c1ccc(O)c(O)c1)OC(Cc1ccc(O)c(O)c1)C(=O)O (stereo unspecified)
inactive: Potency [1] | Potency [3]

O=C(O)Cc1ccc(O)c(O)c1
inactive: outcome [7] | outcome [8] | outcome [9] | Potency [1] | Potency [2] | Potency [3]

CC1=CC(O)C(O)C2(C)C1CC1OC(=O)C(O)C3C(C)C(O)C4(O)OCC13C42 (stereo unspecified)
inactive: Potency [1] | Potency [3]

O=C(Nc1ccccc1)c1cc([N+](=O)[O-])ccc1Cl
inactive: outcome [7] | outcome [8] | outcome [9] | activation [10] -1.48% | Potency [11] | Potency [1] | Potency [2]

Nc1ncnc2c1nc(Br)n2C1OC2COP(=O)(O)O[C@@H]2C1O (stereo partly specified)
inactive: outcome [9] | Potency [1] | Potency [2] | Potency [3]

COc1ccc(-c2cc(=O)c3c(O)c(OC)c(OC)cc3o2)cc1O
inactive: Potency [1] | Potency [3]

Nc1nc(Cl)nc2c1ncn2[C@@H]1O[C@H](COP(=O)(O)OP(=O)(O)OP(=O)(O)O)[C@@H](O)[C@H]1O
inactive: outcome [9] | Potency [1] | Potency [2] | Potency [3]

— PubChem BioAssay (NCATS)
